# In PubChem BioAssay:
# The source made the active and inactive calls. Unless noted, no rule for the calls is given here.
# Columns and labels:
# [1] = anti-His antibody binders, primary screen, artefact control for SMM control protein annotation, biochemical, small-molecule microarray, 635 nm fluorescence (AID 1128); conditions: anti-His Alexa647 antibody binding, higher = more signal;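 also: score merges feature fluorescence with signal-to-noise for each printed compound spot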
# [2] = system: Human papillomavirus type 1a E7 protein (residues 1-88); assay: HPV1a E7 small-molecule binders, primary screen, biochemical, small-molecule microarray, residues 1-88, 635 nm (AID 1129); conditions: small-molecule microarray binding, fluorescence 635 nm; higher = more signal
# [3] = biological target: Focal adhesion kinase 1 (Homo sapiens) (UniProt Q05397); assay: small-molecule microarray binders of FAK, primary screen, biochemical, 635/667 nm fluorescence, BSA, DTT (AID 1130); conditions: PTK2 binding, 635 nm fluorescence, higher = more signal;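 also: composite of spot emission at 667 nm and signal to noise over triplicate slides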
# [4] = system: Fibrinogen (Alexa647-labelled); assay: fibrinogen binders on compound microarrays, profiling panel, artefact control for SMM control-protein annotation, biochemical, small-molecule microarray, 635/667 nm fluorescence (AID 1131); conditions: fibrinogen-A647 binding fluorescence, higher = more signal;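 also: z-score merges 667 nm fluorescence with per-spot signal-to-noise over triplicate slides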
# [5] = biological target: Follistatin (Homo sapiens) (UniProt P19883); assay: follistatin binders on small-molecule microarrays, primary screen, biochemical, small-molecule microarray, 635/667 nm fluorescence (AID 1132); conditions: FST binding, 635 nm fluorescence, higher = more signal
# [6] = biological target: Fibroblast growth factor 2 (Homo sapiens) (UniProt P09038); assay: FGF2 binders on small-molecule microarrays, primary screen, biochemical, small-molecule microarray, 635/667 nm fluorescence (AID 1133); conditions: small-molecule microarray binding, FGF2, fluorescence 635/667; higher = more signal
# [7] = mitochondrial membrane potential change in A549 cells, profiling panel, cell-based, JC-1 fluorescence, basal, 24 h, 100 nL (AID 1138); conditions: higher = more signal;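 also: A549 lung adenocarcinoma cells under basal conditions with no added stimulus; test concentration not given here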
# Lefty1 = Lefty1 binders on small-molecule microarrays, primary screen, biochemical, small-molecule microarray, 635/667 nm fluorescence (AID 1139); conditions: small-molecule microarray binding, fluorescence 635/667; higher = more signal
# [8] = system: wheat germ agglutinin (Triticum aestivum), Alexa647-labelled; assay: wheat germ agglutinin binders on compound microarrays, profiling panel, artefact control for SMM control-protein annotation, biochemical, small-molecule microarray, 635/667 nm fluorescence (AID 1140); conditions: WGA-A647 binding, 635 nm fluorescence, higher = more signal;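 also: score merges 667 nm feature emission with signal to noise over triplicate slides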
# [9] = biological target: Luciferin 4-monooxygenase (Photinus pyralis) (UniProt P08659); assay: firefly luciferase enzyme inhibitors, primary screen, biochemical, luminescence, purified enzyme, 2006 set (AID 1141); conditions: SteadyGlo luminescence, 30 min, higher = more signal, called active from +8 up or from −8 down;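 also: cell-free assay with purified firefly luciferase at 100 ng per well in PBS; test concentration not given here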
# [10] = system: Wnt5a (protein binding on small-molecule microarray); assay: Wnt5a binders on small-molecule microarray, primary screen, biophysical, 635/667 nm fluorescence (AID 1142); conditions: 635 nm fluorescence, higher = more signal;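 also: fluorescence read at 667 nm with signal to noise per printed feature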
# [11] = cell viability in Huh7 cells, primary screen, cytotoxicity control for HCV replication inhibitor project, CellTiter-Glo luminescence, basal, 48 h (AID 1143); conditions: Huh7 HCV replicon, higher = more signal, called active from +8 up or from −8 down;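 also: Huh7 hepatoma cells carrying a hepatitis C replication reporter with no stimulus; test concentration not given here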
# [12] = P. aeruginosa biofilm formation inhibitors, primary screen, PAO1 strain, BacTiter-Glo luminescence, LB-PBS (AID 1144); conditions: 12 h, higher = more signal
# [13] = CREB reporter modulators without forskolin, primary screen, cell-based, PC12, CRE-LacZ reporter, unstimulated (AID 1145); conditions: no forskolin, luminescence, 4.5 h, higher = more signal, called active from +8 up or from −8 down
# [14] = CREB reporter modulators under forskolin, primary screen, cell-based, PC12, CRE-LacZ reporter, forskolin-stimulated (AID 1146); conditions: luminescence, 4.5 h, higher = more signal, called active from +8 up or from −8 down;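 also: PC12 cells with 6xCRE LacZ reporter stimulated by forskolin 10 µM; beta-galactosidase reporter signal reflecting CREB driven transcription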
# [15] = biological target: Streptavidin (Streptomyces avidinii) (UniProt P22629); assay: streptavidin binders on small-molecule microarray, primary screen, artefact control for SMM compound annotation, biophysical, 635/667 nm fluorescence (AID 1147); conditions: streptavidin binding, higher = more signal;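 also: signal reflects streptavidin binding to arrayed compounds as a control protein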
# [16] = small-molecule binders of probe aInhba, primary screen, biochemical, small-molecule microarray, 635/667 nm fluorescence (AID 1148); conditions: higher = more signal;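 also: score merges 667nm spot fluorescence with signal-to-noise for antibody binding to printed compounds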
# Torsin-1A (Homo sapiens) [17] = biological target: Torsin-1A (Homo sapiens) (UniProt O14656); assay: torsin A binders from cell lysate, primary screen, small-molecule microarray, wild-type, 635/667 nm (AID 1149); conditions: COS7 hTOR1A-WT lysate, 635 nm fluorescence, higher = more signal
# Torsin-1A (Homo sapiens) [18] = biological target: Torsin-1A (Homo sapiens) (UniProt O14656); assay: small-molecule binders of mutant TOR1A in lysate, primary screen, cell lysate, small-molecule microarray, COS7 lysate, 635/667 nm fluorescence (AID 1150); conditions: COS7 hTOR1A mutant lysate, 635 nm fluorescence, higher = more signal;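 also: score pools 667 nm emission and signal to noise measuring lysate protein binding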
# [19] = system: Sonic hedgehog protein (Shh); assay: small-molecule binders of Shh protein, primary screen, biochemical, small-molecule microarray, 635/667 nm fluorescence (AID 1151); conditions: small-molecule microarray binding, 635 nm fluorescence; higher = more signal;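 also: Shh protein binding to compounds spotted on small-molecule microarray slides; score combines spot fluorescence intensity with signal-to-noise across triplicate slides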
# Chain of Streptavidin (Streptomyces avidinii) (P22629 whole entry, looked up): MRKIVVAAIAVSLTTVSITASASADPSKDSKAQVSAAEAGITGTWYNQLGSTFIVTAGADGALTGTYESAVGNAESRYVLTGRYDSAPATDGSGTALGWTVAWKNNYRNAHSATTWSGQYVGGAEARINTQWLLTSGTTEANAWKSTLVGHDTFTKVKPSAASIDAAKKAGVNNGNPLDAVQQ
# Chain of Follistatin (Homo sapiens) (P19883 whole entry, looked up): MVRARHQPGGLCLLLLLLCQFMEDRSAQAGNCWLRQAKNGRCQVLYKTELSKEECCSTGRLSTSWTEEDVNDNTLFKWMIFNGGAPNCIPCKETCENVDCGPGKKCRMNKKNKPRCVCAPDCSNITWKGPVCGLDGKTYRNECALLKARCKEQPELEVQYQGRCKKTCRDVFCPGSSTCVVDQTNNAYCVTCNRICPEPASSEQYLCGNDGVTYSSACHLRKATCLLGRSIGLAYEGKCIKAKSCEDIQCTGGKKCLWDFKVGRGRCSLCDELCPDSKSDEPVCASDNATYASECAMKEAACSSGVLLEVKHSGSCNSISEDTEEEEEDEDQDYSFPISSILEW
# Chain of Focal adhesion kinase 1 (Homo sapiens) (Q05397 whole entry, looked up): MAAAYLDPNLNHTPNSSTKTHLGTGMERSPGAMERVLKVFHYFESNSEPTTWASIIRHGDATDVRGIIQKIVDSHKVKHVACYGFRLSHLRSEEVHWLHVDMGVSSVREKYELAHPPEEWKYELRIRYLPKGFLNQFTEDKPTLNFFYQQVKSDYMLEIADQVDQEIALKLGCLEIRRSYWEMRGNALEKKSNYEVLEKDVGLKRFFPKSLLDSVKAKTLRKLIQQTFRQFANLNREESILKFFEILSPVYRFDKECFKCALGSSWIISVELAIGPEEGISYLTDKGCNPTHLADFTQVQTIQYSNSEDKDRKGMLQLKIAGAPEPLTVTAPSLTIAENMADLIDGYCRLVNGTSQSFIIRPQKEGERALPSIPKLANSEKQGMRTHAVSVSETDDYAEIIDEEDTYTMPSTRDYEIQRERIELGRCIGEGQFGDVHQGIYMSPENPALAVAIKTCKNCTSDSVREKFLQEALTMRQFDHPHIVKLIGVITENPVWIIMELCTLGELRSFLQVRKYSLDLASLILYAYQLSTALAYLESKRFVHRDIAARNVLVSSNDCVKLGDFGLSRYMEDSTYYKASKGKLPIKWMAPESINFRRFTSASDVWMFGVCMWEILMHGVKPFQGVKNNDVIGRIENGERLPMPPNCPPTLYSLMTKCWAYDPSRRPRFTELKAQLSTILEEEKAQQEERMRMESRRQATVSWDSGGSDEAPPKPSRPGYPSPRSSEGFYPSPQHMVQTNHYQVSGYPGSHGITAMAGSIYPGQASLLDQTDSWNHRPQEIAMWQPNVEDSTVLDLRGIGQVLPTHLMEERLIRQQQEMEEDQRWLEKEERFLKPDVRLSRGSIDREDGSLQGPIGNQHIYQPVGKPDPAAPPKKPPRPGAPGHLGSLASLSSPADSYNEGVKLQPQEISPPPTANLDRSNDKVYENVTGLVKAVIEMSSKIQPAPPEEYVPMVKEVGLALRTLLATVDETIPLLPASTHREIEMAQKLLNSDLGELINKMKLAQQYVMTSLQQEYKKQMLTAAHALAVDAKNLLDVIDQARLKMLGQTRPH
# Chain of Luciferin 4-monooxygenase (Photinus pyralis) (P08659 whole entry, looked up): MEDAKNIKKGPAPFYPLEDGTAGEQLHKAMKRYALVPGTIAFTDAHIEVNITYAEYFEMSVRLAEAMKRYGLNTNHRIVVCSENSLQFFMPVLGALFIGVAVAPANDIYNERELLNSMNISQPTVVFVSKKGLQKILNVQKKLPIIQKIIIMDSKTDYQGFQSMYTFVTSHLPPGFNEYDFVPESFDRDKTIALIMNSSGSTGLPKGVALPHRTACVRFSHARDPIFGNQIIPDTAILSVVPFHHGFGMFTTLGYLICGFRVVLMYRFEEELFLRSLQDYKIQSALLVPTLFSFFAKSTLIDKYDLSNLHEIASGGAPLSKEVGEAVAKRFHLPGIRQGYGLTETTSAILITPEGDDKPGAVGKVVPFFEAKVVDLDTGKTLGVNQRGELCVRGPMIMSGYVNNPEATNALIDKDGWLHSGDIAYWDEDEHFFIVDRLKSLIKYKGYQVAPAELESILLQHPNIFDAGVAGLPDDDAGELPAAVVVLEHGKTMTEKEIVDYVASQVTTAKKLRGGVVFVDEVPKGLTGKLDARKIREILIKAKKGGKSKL
# Chain of Torsin-1A (Homo sapiens) (O14656 whole entry, looked up): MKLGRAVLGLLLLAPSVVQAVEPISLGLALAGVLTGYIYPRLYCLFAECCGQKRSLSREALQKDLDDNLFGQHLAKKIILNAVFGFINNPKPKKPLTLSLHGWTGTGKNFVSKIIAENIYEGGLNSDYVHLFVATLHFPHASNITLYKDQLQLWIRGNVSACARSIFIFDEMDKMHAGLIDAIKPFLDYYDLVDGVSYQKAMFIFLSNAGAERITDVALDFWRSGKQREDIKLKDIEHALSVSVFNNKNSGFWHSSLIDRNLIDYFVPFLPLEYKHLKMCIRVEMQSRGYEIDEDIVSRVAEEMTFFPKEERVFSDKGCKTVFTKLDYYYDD
# Chain of Fibroblast growth factor 2 (Homo sapiens) (P09038 whole entry, looked up): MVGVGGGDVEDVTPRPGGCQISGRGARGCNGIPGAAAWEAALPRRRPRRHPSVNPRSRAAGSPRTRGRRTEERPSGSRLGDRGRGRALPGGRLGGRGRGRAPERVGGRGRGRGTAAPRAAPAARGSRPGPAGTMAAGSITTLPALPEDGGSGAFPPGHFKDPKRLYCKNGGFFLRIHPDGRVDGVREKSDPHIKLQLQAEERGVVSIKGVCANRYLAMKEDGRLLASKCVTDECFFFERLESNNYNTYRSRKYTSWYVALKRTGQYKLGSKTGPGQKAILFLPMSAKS
smiles,measurement,setting,value
CCCCC(=C=CC[C@H](O)c1ccccc1OCCO)C[C@H](O)c1ccccn1,composite z-score,[1],0.299
same,composite z-score,[2],0.0909
same,composite z-score,[3],-0.255
same,composite z-score,[4],-0.196
same,composite z-score,[5],1.29
same,composite z-score,[6],1.37
same,z-score,[7],0.717
same,composite z-score,Lefty1,1.15
same,composite z-score,[8],0.458
same,z-score,[9],-0.109 (inactive)
same,composite z-score,[10],-0.135
same,z-score,[11],-0.392 (inactive)
same,z-score,[12],-0.0512 (inactive)
same,z-score,[13],6.34 (inactive)
same,z-score,[14],-0.872 (inactive)
same,composite z-score,[15],0.597
same,composite z-score,[16],-0.0762
same,composite z-score,Torsin-1A (Homo sapiens) [17],0.718
same,composite z-score,Torsin-1A (Homo sapiens) [18],1.01
same,composite z-score,[19],1.4
COC(=O)[C@@]1(Cc2ccccc2)[C@H]2c3cc(C(=O)N(C)C)n(Cc4ccc(O)c(OC)c4)c3C[C@H]2CN1C(=O)c1ccccc1,composite z-score,[1],2.42
same,composite z-score,[2],1.11
same,composite z-score,[3],1.12
same,composite z-score,[4],0.418
same,composite z-score,[5],0.465
same,composite z-score,[6],-0.875
same,z-score,[7],-1.29
same,composite z-score,Lefty1,-0.239
same,composite z-score,[8],-0.0465
same,z-score,[9],1.19 (inactive)
same,composite z-score,[10],0.672
same,z-score,[11],-4.52 (inactive)
same,z-score,[12],-0.886 (inactive)
same,z-score,[13],-0.565 (inactive)
same,z-score,[14],0.883 (inactive)
same,composite z-score,[15],0.468
same,composite z-score,[16],0.877
same,composite z-score,Torsin-1A (Homo sapiens) [17],0.698
same,composite z-score,Torsin-1A (Homo sapiens) [18],1.06
same,composite z-score,[19],-0.851
CCN(CC)c1ccc(N2CC=CC34O[C@@H]5/C=C\CCCOC(=O)C5[C@H]3C(=O)N(CCCCCO)[C@@H]4C2=O)cc1 (stereo not given in full),composite z-score,[1],-0.617
same,composite z-score,[2],-1.39
same,composite z-score,[3],-0.722
same,composite z-score,[4],-2.57
same,composite z-score,[5],-0.785
same,composite z-score,[6],-1.26
same,z-score,[7],0.965
same,composite z-score,Lefty1,-0.758
same,composite z-score,[8],-1.19
same,z-score,[9],-0.918 (inactive)
same,composite z-score,[10],-0.704
same,z-score,[11],-0.119 (inactive)
same,z-score,[12],2.25 (inactive)
same,z-score,[13],0.605 (inactive)
same,z-score,[14],0.417 (inactive)
same,composite z-score,[15],-1.45
same,composite z-score,[16],-0.211
same,composite z-score,Torsin-1A (Homo sapiens) [17],-2.51
same,composite z-score,Torsin-1A (Homo sapiens) [18],-1.91
same,composite z-score,[19],-0.155
C=CC[C@]1(C(=O)NCC(O)CO)N=C(c2ccc(OCCCO)cc2)O[C@H]1c1ccccc1N=[N+]=[N-] (stereo not given in full),composite z-score,[1],2.28
same,composite z-score,[2],0.653
same,composite z-score,[3],0.302
same,composite z-score,[4],0.66
same,composite z-score,[5],1.1
same,composite z-score,[6],0.264
same,z-score,[7],-0.152
same,composite z-score,Lefty1,-0.661
same,composite z-score,[8],0.986
same,z-score,[9],-6.91 (inactive)
same,composite z-score,[10],0.257
same,z-score,[11],-1.4 (inactive)
same,z-score,[12],-0.323 (inactive)
same,z-score,[13],1.24 (inactive)
same,z-score,[14],-0.652 (inactive)
same,composite z-score,[15],1.4
same,composite z-score,[16],0.215
same,composite z-score,Torsin-1A (Homo sapiens) [17],0.16
same,composite z-score,Torsin-1A (Homo sapiens) [18],1.46
same,composite z-score,[19],-0.723
CC1C=C(CCCO)C=C(C(=O)OCCS(C)(=O)=O)C(C(=O)OCCS(C)(=O)=O)=CN1Cc1cccc(OC(F)(F)F)c1 (stereo not given),composite z-score,[1],1
same,composite z-score,[2],0.799
same,composite z-score,[3],-0.0696
same,composite z-score,[4],1.02
same,composite z-score,[5],0.0361
same,composite z-score,[6],-0.356
same,z-score,[7],0.848
same,composite z-score,Lefty1,-0.309
same,composite z-score,[8],0.785
same,z-score,[9],-0.234 (inactive)
same,composite z-score,[10],0.0382
same,z-score,[11],-0.911 (inactive)
same,z-score,[12],-0.846 (inactive)
same,z-score,[13],-0.364 (inactive)
same,z-score,[14],0.56 (inactive)
same,composite z-score,[15],1.28
same,composite z-score,[16],0.288
same,composite z-score,Torsin-1A (Homo sapiens) [17],0.887
same,composite z-score,Torsin-1A (Homo sapiens) [18],0.893
same,composite z-score,[19],-0.0368
O=C1O[C@H](c2ccccc2)[C@H](c2ccccc2)N2[C@H]1[C@@H](C(=O)N1CCCCCCC1)[C@]1(C(=O)Nc3ccc(C#CCCO)cc31)[C@H]2c1ccc(OCCO)cc1,composite z-score,[1],2.99
same,composite z-score,[2],1.36
same,composite z-score,[3],5.23
same,composite z-score,[4],0.97
same,composite z-score,[5],1.52
same,composite z-score,[6],1.27
same,z-score,[7],-0.421
same,composite z-score,Lefty1,1.92
same,composite z-score,[8],1.64
same,z-score,[9],-0.264 (inactive)
same,composite z-score,[10],2.02
same,z-score,[11],-2.18 (inactive)
same,z-score,[12],0.278 (inactive)
same,z-score,[13],-1.42 (inactive)
same,z-score,[14],-0.757 (inactive)
same,composite z-score,[15],4.02
same,composite z-score,[16],1.82
same,composite z-score,Torsin-1A (Homo sapiens) [17],3.41
same,composite z-score,Torsin-1A (Homo sapiens) [18],3.46
same,composite z-score,[19],2.35
O=C1CSC(c2cccc([N+](=O)[O-])c2)N1c1ccccc1 (stereo not given),composite z-score,[1],0.317
same,composite z-score,[2],0.494
same,composite z-score,[3],-0.0119
same,composite z-score,[4],0.667
same,composite z-score,[5],0.244
same,composite z-score,[6],0.481
same,z-score,[7],0.774
same,composite z-score,Lefty1,0.257
same,composite z-score,[8],-0.0002
same,z-score,[9],0.174 (inactive)
same,composite z-score,[10],0.0388
same,z-score,[11],-0.735 (inactive)
same,z-score,[12],-0.249 (inactive)
same,z-score,[13],-0.321 (inactive)
same,z-score,[14],-0.567 (inactive)
same,composite z-score,[15],-0.545
same,composite z-score,[16],-0.147
same,composite z-score,Torsin-1A (Homo sapiens) [17],0.838
same,composite z-score,Torsin-1A (Homo sapiens) [18],0.153
same,composite z-score,[19],0.221
O=C(N1CCOCC1)[C@@]1(CCS(=O)(=O)c2ccccc2)COC(c2ccc(OCCCO)cc2)=N1,composite z-score,[1],0.436
same,composite z-score,[2],1.18
same,composite z-score,[3],0.307
same,composite z-score,[4],-0.71
same,composite z-score,[5],-0.176
same,composite z-score,[6],0.974
same,z-score,[7],-0.336
same,composite z-score,Lefty1,-1.32
same,composite z-score,[8],-0.204
same,z-score,[9],0.735 (inactive)
same,composite z-score,[10],-0.102
same,z-score,[11],-0.963 (inactive)
same,z-score,[12],0.585 (inactive)
same,z-score,[13],0.148 (inactive)
same,z-score,[14],1.58 (inactive)
same,composite z-score,[15],-0.411
same,composite z-score,[16],-0.374
same,composite z-score,Torsin-1A (Homo sapiens) [17],0.385
same,composite z-score,Torsin-1A (Homo sapiens) [18],0.65
same,composite z-score,[19],-0.784
NC(=O)NCC#Cc1ccc2c(c1)[C@]1(C(=O)N2)[C@H](c2ccc(OCCO)cc2)N2[C@H](c3ccccc3)[C@H](c3ccccc3)OC(=O)[C@H]2[C@@H]1C(=O)N1CCCCCCC1,composite z-score,[1],0.418
same,composite z-score,[2],1.18
same,composite z-score,[3],1.08
same,composite z-score,[4],0.41
same,composite z-score,[5],1.39
same,composite z-score,[6],1.15
same,z-score,[7],-1
same,composite z-score,Lefty1,1.64
same,composite z-score,[8],1.44
same,z-score,[9],-0.254 (inactive)
same,composite z-score,[10],1.4
same,z-score,[11],0.132 (inactive)
same,z-score,[12],0.848 (inactive)
same,z-score,[13],-0.0515 (inactive)
same,z-score,[14],0.449 (inactive)
same,composite z-score,[15],3.11
same,composite z-score,[16],1.93
same,composite z-score,Torsin-1A (Homo sapiens) [17],0.533
same,composite z-score,Torsin-1A (Homo sapiens) [18],1.02
same,composite z-score,[19],1.35
